# Source: ChEMBL document CHEMBL1961873, “Compounds: GSK PKIS; Assays: Nanosyn kinase panel” (2012)
# Tests used:
# [1] = target: RAC-alpha serine/threonine-protein kinase (Homo sapiens) (UniProt P31749); details: at 0.1 µM
# [2] = target: RAC-alpha serine/threonine-protein kinase (Homo sapiens) (UniProt P31749); details: at 1 µM
# [3] = target: RAC-beta serine/threonine-protein kinase (Homo sapiens) (UniProt P31751); details: at 0.1 µM
# [4] = target: RAC-gamma serine/threonine-protein kinase (Homo sapiens) (UniProt Q9Y243); details: at 0.1 µM
# [5] = target: RAC-gamma serine/threonine-protein kinase (Homo sapiens) (UniProt Q9Y243); details: at 1 µM
# [6] = target: G protein-coupled receptor kinase 6 (Homo sapiens) (UniProt P43250); details: at 0.1 µM
# [7] = target: G protein-coupled receptor kinase 6 (Homo sapiens) (UniProt P43250); details: at 1 µM
# [8] = target: T1, Rhodopsin kinase GRK7 (Homo sapiens) (UniProt Q8WTQ7); details: at 0.1 µM
# T1 sequence (whole entry): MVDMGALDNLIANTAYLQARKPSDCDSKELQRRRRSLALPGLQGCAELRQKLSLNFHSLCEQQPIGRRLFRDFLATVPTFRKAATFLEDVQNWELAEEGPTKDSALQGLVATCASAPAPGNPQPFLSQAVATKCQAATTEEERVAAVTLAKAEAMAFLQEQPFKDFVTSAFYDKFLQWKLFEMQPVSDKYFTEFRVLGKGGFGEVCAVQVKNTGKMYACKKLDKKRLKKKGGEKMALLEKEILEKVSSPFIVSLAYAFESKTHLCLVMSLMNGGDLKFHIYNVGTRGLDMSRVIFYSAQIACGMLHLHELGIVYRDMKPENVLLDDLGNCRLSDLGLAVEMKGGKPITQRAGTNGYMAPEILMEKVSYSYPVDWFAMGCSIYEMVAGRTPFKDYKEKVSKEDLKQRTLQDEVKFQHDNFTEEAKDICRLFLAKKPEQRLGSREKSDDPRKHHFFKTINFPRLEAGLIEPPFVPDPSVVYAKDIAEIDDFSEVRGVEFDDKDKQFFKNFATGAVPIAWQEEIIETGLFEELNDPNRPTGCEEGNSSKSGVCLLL
# [9] = target: T1, Rhodopsin kinase GRK7 (Homo sapiens); details: at 1 µM
# [10] = target: RAC-beta serine/threonine-protein kinase (Homo sapiens) (UniProt P31751); details: at 1 µM
# RAC-alpha serine/threonine-protein kinase (Homo sapiens), sequence (P31749 whole entry): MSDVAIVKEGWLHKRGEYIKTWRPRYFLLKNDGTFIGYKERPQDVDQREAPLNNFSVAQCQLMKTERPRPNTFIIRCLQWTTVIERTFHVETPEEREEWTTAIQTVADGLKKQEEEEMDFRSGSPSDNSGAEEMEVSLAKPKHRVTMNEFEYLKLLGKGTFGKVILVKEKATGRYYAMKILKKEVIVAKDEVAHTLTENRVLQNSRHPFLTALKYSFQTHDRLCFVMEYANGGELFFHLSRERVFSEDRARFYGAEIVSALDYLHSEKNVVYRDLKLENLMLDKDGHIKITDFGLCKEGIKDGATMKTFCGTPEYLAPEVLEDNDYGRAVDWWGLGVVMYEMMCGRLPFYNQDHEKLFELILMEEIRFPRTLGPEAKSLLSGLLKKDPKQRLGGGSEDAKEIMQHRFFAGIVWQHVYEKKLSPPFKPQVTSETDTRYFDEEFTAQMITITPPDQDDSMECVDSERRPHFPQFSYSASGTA
# RAC-gamma serine/threonine-protein kinase (Homo sapiens), sequence (Q9Y243 whole entry): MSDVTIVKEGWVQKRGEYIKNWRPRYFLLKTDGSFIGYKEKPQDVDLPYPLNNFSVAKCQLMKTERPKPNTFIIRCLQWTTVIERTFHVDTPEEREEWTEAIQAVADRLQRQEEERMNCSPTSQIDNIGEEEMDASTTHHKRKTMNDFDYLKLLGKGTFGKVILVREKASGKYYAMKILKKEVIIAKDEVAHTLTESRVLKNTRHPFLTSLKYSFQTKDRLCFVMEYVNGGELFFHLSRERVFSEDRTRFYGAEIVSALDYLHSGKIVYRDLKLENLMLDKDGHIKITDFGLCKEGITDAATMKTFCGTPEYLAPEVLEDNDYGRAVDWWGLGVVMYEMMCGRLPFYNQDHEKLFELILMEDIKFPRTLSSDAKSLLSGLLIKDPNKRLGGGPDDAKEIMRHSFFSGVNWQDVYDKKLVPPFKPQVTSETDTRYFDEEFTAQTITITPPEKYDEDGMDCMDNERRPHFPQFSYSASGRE
# RAC-beta serine/threonine-protein kinase (Homo sapiens), sequence (P31751 whole entry): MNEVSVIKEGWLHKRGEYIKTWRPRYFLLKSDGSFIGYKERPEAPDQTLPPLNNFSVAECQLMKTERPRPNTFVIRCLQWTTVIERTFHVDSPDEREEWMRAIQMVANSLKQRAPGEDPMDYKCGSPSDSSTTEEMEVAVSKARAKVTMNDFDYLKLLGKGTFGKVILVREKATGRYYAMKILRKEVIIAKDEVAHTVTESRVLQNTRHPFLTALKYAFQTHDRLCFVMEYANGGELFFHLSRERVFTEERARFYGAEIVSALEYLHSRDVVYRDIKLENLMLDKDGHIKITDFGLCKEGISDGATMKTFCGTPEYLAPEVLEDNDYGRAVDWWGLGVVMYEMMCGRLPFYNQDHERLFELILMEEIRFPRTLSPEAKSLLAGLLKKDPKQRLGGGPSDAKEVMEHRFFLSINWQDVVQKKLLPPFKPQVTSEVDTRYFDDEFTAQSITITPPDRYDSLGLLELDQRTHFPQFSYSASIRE
# G protein-coupled receptor kinase 6 (Homo sapiens), sequence (P43250 whole entry, looked up): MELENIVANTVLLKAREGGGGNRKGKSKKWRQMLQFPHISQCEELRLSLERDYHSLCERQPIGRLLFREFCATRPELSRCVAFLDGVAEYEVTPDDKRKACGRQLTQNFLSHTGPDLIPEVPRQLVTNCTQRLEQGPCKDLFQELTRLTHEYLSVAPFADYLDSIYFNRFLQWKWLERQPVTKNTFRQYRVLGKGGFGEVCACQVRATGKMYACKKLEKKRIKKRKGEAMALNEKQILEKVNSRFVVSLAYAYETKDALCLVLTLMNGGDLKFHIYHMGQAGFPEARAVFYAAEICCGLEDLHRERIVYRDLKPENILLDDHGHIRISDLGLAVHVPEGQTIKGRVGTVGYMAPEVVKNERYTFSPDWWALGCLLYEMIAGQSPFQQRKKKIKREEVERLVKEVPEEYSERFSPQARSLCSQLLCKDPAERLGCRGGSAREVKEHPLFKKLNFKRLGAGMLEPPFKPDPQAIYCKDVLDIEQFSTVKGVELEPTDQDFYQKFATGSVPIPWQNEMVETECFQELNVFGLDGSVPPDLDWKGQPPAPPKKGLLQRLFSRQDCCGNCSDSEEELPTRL
smiles,measurement,setting,value
Fc1ccc(-c2ncn(C3CCNCC3)c2-c2ccnc(Oc3ccccc3)n2)cc1,inhibition,[1],-3.52%
same,inhibition,[2],-2.95%
same,inhibition,[3],-2.98%
same,inhibition,[4],-3.09%
same,inhibition,[5],4.46%
same,inhibition,[6],-2.07%
same,inhibition,[7],1.13%
same,inhibition,[8],8.55%
same,inhibition,[9],-1.71%
COc1cccc(COc2cc(-n3cnc4ccccc43)sc2C(N)=O)c1,inhibition,[1],2.26%
same,inhibition,[2],0.35%
same,inhibition,[10],2.81%
same,inhibition,[4],-0.85%
same,inhibition,[5],-1.8%
same,inhibition,[6],0.1%
same,inhibition,[7],0.82%
same,inhibition,[8],4.74%
same,inhibition,[9],-0.33%
CCn1c(-c2nonc2N)nc2c(C#CC(C)(C)O)ncc(OCC3CCNCC3)c21,inhibition,[1],60.7%
same,inhibition,[2],88.2%
same,inhibition,[3],74.2%
same,inhibition,[10],89.3%
same,inhibition,[4],57.7%
same,inhibition,[5],86%
same,inhibition,[6],4.53%
same,inhibition,[7],11.1%
same,inhibition,[8],5.08%
same,inhibition,[9],23.3%
COc1cc(C=NNc2ncnc3c2cnn3Cc2ccccc2)ccc1O,inhibition,[1],-2.34%
same,inhibition,[2],-2.35%
same,inhibition,[3],-3.56%
same,inhibition,[10],-1.08%
same,inhibition,[4],-2.66%
same,inhibition,[5],-1.29%
same,inhibition,[6],-3.93%
same,inhibition,[7],-0.64%
same,inhibition,[9],-3.65%
CCn1c(-c2nonc2N)nc2c(C#CCN)ncc(OCCCN)c21,inhibition,[1],-0.6%
same,inhibition,[2],10.9%
same,inhibition,[3],-0.31%
same,inhibition,[10],12.8%
same,inhibition,[4],1.83%
same,inhibition,[5],10%
same,inhibition,[6],-5.01%
same,inhibition,[7],6.23%
same,inhibition,[8],0.4%
same,inhibition,[9],7.43%
CCn1c(-c2nonc2N)nc2c(C#CC(C)(C)O)nc(O[C@@H](CN)c3ccccc3)cc21,inhibition,[1],93.7%
same,inhibition,[2],96.4%
same,inhibition,[4],93.3%
same,inhibition,[5],95%
same,inhibition,[6],1.13%
same,inhibition,[7],1.51%
same,inhibition,[8],3%
same,inhibition,[9],114%
Cc1cc(-c2ccco2)cc(C)c1/C=C/c1cncc(-c2nn[nH]n2)c1,inhibition,[1],-0.08%
same,inhibition,[2],-0.39%
same,inhibition,[3],-0.63%
same,inhibition,[10],0.09%
same,inhibition,[4],-0.47%
same,inhibition,[6],-3.85%
same,inhibition,[8],11.8%
same,inhibition,[9],49.9%
NS(=O)(=O)c1ccc(N/C=C2\C(=O)Nc3ccc4ncsc4c32)cc1,inhibition,[1],0.54%
same,inhibition,[2],0.61%
same,inhibition,[3],2.08%
same,inhibition,[10],2.38%
same,inhibition,[4],0.65%
same,inhibition,[5],3.15%
same,inhibition,[6],4.87%
same,inhibition,[7],18.7%
same,inhibition,[8],8.46%
same,inhibition,[9],6.58%
CCn1c(-c2nonc2N)nc2c(C#CC(C)(C)O)ncc(OC[C@@H]3CCCN3)c21,inhibition,[1],68.2%
same,inhibition,[2],91.1%
same,inhibition,[3],79.7%
same,inhibition,[4],67.5%
same,inhibition,[5],90.4%
same,inhibition,[6],-2.91%
same,inhibition,[7],0.91%
same,inhibition,[8],6.42%
same,inhibition,[9],14%
COc1cc2c(cc1Nc1nc(Nc3ccsc3C(N)=O)c3cc[nH]c3n1)N(C(=O)CN(C)C)CCC2,inhibition,[1],-0.27%
same,inhibition,[2],-0.06%
same,inhibition,[3],2.64%
same,inhibition,[10],0.91%
same,inhibition,[4],2.81%
same,inhibition,[5],4.75%
same,inhibition,[6],27.5%
same,inhibition,[7],82.8%
same,inhibition,[8],22.1%
same,inhibition,[9],60.3%
Nc1nonc1-c1nc2cnccc2n1C1CCCCC1,inhibition,[1],3.37%
same,inhibition,[2],37.4%
same,inhibition,[3],1.24%
same,inhibition,[10],22.4%
same,inhibition,[4],3.35%
same,inhibition,[5],32.3%
same,inhibition,[6],-0.4%
same,inhibition,[7],2.07%
same,inhibition,[8],-7.5%
same,inhibition,[9],2.63%
COc1cccc(-n2ncc3c(N/N=C/c4ccncc4)ncnc32)c1,inhibition,[1],0.24%
same,inhibition,[2],-0.78%
same,inhibition,[3],1.42%
same,inhibition,[10],-0.44%
same,inhibition,[4],3.63%
same,inhibition,[5],0.47%
same,inhibition,[6],1.7%
same,inhibition,[7],1.85%
same,inhibition,[8],5.1%
same,inhibition,[9],5.17%
NS(=O)(=O)c1ccc(-c2ccc3c(NC(=O)C4CC4)n[nH]c3c2)cc1,inhibition,[1],0.97%
same,inhibition,[2],1%
same,inhibition,[3],1.38%
same,inhibition,[10],0.67%
same,inhibition,[4],0.25%
same,inhibition,[5],-0.65%
same,inhibition,[6],0.33%
same,inhibition,[7],-2.37%
same,inhibition,[8],-0.74%
NC(=O)c1sc(-n2cnc3cc(C(F)(F)F)ccc32)cc1OCc1ccccc1Br,inhibition,[1],0.26%
same,inhibition,[2],0.43%
same,inhibition,[3],-0.81%
same,inhibition,[10],0.47%
same,inhibition,[4],0.03%
same,inhibition,[6],3.71%
same,inhibition,[7],1.08%
same,inhibition,[8],5.6%
same,inhibition,[9],5.78%
